The text below walks through data of PubChem BioAssay (NCI).

Structures are written as SMILES. This is part of a sample that, as a whole, favours compounds with a hit. Of some 83,000 tested, about 20% had one in any assay.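 Results are percent growth after 48 hours of single-concentration exposure. 100 means growth as in untreated cells, lower positive values show inhibition; negative values down to -100 show cell death.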 A number with no mark means an inactive call. Activity calls are given as the source filed them. How the source made its calls: active means growth percent below 10; inactive means the rest.

For the test, the system named is MDA-MB-468 breast. Briefly: NCI-60 one-dose screen, 48 h (100 = growth as untreated, 0 = no growth, -100 = all killed). As to conditions: 10 µM unless noted.
Take `Cn1cc(-c2ccc3occ(-c4cccc(-c5ccncc5)c4)c3n2)cn1`: the growth was 4.07% (active).
The value for `FC(F)(F)c1ccc(CNc2ccc(Cc3c[nH]c4ncc(Cl)cc34)cn2)cn1` was -0.191% (active).
For `COc1ccc(CC2c3cc(OC)c(OC)cc3CC[N+]2(C)CCC(=O)OCCCCCOC(=O)CC[N+]2(C)CCc3cc(OC)c(OC)cc3C2Cc2ccc(OC)c(OC)c2)cc1OC` (centres undefined), the growth is 88.3%.
For the compound `Cc1cc(CSc2ccccc2C(=O)N2CC=C(c3ccccc3)CC2)on1`, the growth is 94.2%.
Consider `C=CC1=NC(C)(C)CC(C)O1` (centres undefined), for which the growth is 109%.
Turning to `COc1cc(/C=C/c2cc(/C=C/c3ccc(O)c(OC)c3)n(C(=O)Nc3ccc(Cl)cc3)n2)ccc1O`, the growth is -26.4% (active).
Turning to `c1ccc(C2CCCCC2)c(OCCCCCN2CCNCC2)c1`, the growth was -36.2% (active).
The result for `CCN1C(=O)N(CC)C2C1NC(=S)N2/N=C/c1ccc(OC)cc1` (centres undefined) reads 26.8%.
The result for `O=S(=O)(NCCNc1nccc(-c2c(-c3ccc(F)cc3)nc3sccn23)n1)c1ccc2ccccc2c1` reads 76.4%.
For `Cc1nc2ccccc2c(/C=C/c2ccc(F)cc2)c1C(=O)/C=C/c1ccccc1`, the growth is 17%.
In the case of `O=C1Nc2ccc(Br)cc2/C1=N/c1n[nH]c(=S)s1`, the growth is 103%.
The value for `Cn1cc(-c2nc(N)nnc2-c2c[nH]c3ccc(Br)cc23)c2cc(F)ccc21` was 75.5%; that for `N#Cc1c(-c2ccccc2)nc2c(c(-c3ccccc3)nn2-c2ccccc2)c1-c1ccc(N2CCOCC2)cc1` was 80.9%.
For the compound `COc1ccc(CN2c3ccccc3Oc3ccccc32)cc1F`, the growth is 44.3%.
